# This is a sample that favours compounds with a hit; in the whole collection about 12% have one here.
# USP30 inh – human USP30 deubiquitinase inhibition | actives 5.3% (n = 47,000) | purified USP30, Ub-rhodamine cleavage fluorescence | inhibition, % at 25 µM | Q70CQ3 | AID 1645860
# Target sequence (Q70CQ3 whole entry, looked up): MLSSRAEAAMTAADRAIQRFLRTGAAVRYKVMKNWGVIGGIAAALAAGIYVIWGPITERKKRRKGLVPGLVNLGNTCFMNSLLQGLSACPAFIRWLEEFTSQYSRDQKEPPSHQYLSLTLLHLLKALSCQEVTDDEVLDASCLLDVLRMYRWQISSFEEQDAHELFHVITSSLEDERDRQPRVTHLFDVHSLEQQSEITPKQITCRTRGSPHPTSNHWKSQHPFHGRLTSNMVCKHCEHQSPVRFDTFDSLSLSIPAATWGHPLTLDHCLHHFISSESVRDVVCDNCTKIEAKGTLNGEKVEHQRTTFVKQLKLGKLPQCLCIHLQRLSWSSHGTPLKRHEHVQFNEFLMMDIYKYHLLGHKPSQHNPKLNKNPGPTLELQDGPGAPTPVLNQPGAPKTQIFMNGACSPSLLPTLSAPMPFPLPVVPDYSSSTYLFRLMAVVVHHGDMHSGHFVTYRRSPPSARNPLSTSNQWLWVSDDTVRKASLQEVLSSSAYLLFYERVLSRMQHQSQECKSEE
# USP8 block – blocks human USP8 ubiquitin-rhodamine cleavage; P40818; purified USP8, Ub-rhodamine cleavage fluorescence, 30 min; inhibition, % at 20 µM; actives 4.2% (n = 47,000); AID 1645853
# USP10 inh – human USP10 deubiquitinase inhibition; Q14694; purified USP10, Ub-rhodamine fluorescence, 60 min; inhibition, % at 20 µM; actives 1.1% (n = 47,000)
# UCHL1 block – inhibitors of human UCHL1 deubiquitinase. P09936. inhibition, % at 20 µM. purified UCHL1, Ub-rhodamine cleavage fluorescence. actives 0.2% (n = 47,000)
# USP7 block – inhibitors of human USP7 deubiquitinase. actives 0.3% (n = 47,000). purified USP7, Ub-rhodamine cleavage fluorescence. inhibition, % at 20 µM. Q93009
# USP17 block – inhibitors of human USP17 deubiquitinase; actives 6.5% (n = 47,000); inhibition, % at 50 µM; purified USP17, Ub-rhodamine cleavage fluorescence, 3 h; A8MUK1
# An asterisk follows results filed as active; i = inactive; . = not tested or not shown. Cut-off read from the data, not from the text of the source: active = inhibition above about 30%; inactive = the rest.
SMILES,USP30 inh,USP8 block,USP10 inh,UCHL1 block,USP7 block,USP17 block
CC(C)[C@@H]1C[C@@H]2C[C@@H](NS(C)(=O)=O)C[C@]2(c2ccccc2)CO1,1,13,0,-1,2,-1
O=C(c1ccc(F)cc1Cl)N1CCN(c2nc(-c3cccs3)ns2)CC1,-8,-8,1,0,-1,10
Cc1cc(=O)oc2cc(OCC(=O)NCc3ccncc3)ccc12,10,3,1,0,1,5
O=C(COC(=O)C(Cc1c[nH]c2ccccc12)NC(=O)c1ccccc1Cl)c1ccc([N+](=O)[O-])cc1 (centres undefined),38*,-107,28,5,4,17
CCCC1Cc2c(sc3nc(SCC)nc(N)c23)CO1 (centres undefined),0,2,2,-1,1,81*
COc1cc(/C=C/C23NC(=O)CN2c2ccc(C)cc2C3(C)C)ccc1OCc1ccccc1 (centres undefined),i,-32,-10,-19,-14,-101
O=C(CCCn1c(=O)[nH]c2ccccc2c1=O)N1CCC(Cc2ccccc2)CC1,11,-6,3,-3,-6,-1
Cc1cccc(N2C(=O)/C(=C\c3ccc(N4CCOCC4)s3)c3ccccc3C2=O)c1,-50,41*,-7,1,1,42*
COc1ccccc1NC(=O)CC1SC(N2CCOCC2)=NC1=O (centres undefined),3,15,2,-1,1,8
CC(=O)Nc1ccc(NC(=O)CCc2c(C)c3c(C)nn(-c4ccccc4)c3n(C)c2=O)cc1,15,10,0,3,10,10
CC1=C(Cn2c3cccc(=O)c-3nc3ccccc32)CCC(C)(C)C1,20,59*,58*,62*,35*,78*
Cc1nc(NCc2ccc(Cl)cc2)cc(-c2cncc(-c3cccs3)c2)n1,-70,-1,0,0,.,35*
Cn1c(CN2CCOCC2)nnc1SCC(=O)c1ccccc1,22,24,3,2,4,13
COc1ccc(-c2noc([C@@H]3C[C@H](NC(=O)Nc4cccc(C#N)c4)CN3C)n2)cc1,37*,-3,7,4,0,25
CCOc1cc2c(cc1OCC)C(c1ccc(Cl)cc1)N(c1ccc(C(=O)O)cc1)C(=O)C2 (centres undefined),31*,23,7,1,0,28
O=C(c1ccn[nH]1)N1CCC2(CC1)COc1ccccc1S(=O)(=O)N(CC1CC1)C2,1,1,0,1,0,6
CC1(C)CC(=O)C2(Cc3cc([N+](=O)[O-])ccc3N3CCCC32)C(=O)C1 (centres undefined),-22,-9,-1,-2,-1,36*
O=C(Cc1ccc(-n2c(=O)c3ccccc3n(Cc3cc(=O)n4ccccc4n3)c2=O)cc1)NCCc1ccccc1,-152,49*,12,9,16,14
O=C(COC(=O)c1cc(=O)[nH]c2ccccc12)Nc1ccc(Br)cc1Br,14,14,2,-1,2,11
CCOc1ccccc1C(=O)Nc1ccc2c(c1)Sc1ncccc1C(=O)N2C,0,-2,-8,-1,0,53*
CCCCc1nc2sc3c(SCC(=O)Nc4ccc(OC)cc4)ncnc3c2c2c1CCC2,48*,16,0,1,3,25
Cc1ccc(C(=O)NCC(c2ccc(N(C)C)cc2)N2CCCC2)cc1 (centres undefined),-28,5,-6,4,-1,1
CCOc1ccc(-c2nc(C#N)c(N3CCN(C(=O)c4ccccc4C)CC3)o2)cc1,24,0,0,5,6,52*
O=C(Nc1nccn(-c2cccc(F)c2)c1=O)c1ccccn1,91*,-190,0,-1,0,49*
COc1ccc(COc2ncnc3cc(Cl)ccc23)cc1,14,-33,1,5,-3,12
SMILES,USP30 inh,USP8 block,USP10 inh,UCHL1 block,USP7 block,USP17 block
CC(C)CN1Cc2c(C(=O)Nc3cccnc3)ncn2-c2ccccc2S1(=O)=O,0,-61,-6,2,0,-22
CC(O)/C=C/C1OC(=O)CC1Nc1ccc(CO)cc1 (centres undefined),0,4,4,8,9,44*
Cc1cccc(-n2c(Cc3cc(=O)[nH]c(=O)[nH]3)nnc2SCC(=O)Nc2ccc(F)cc2F)c1,3,-2,1,-4,-2,-3
Cc1ccnc(NC(=O)c2nc(C)n(-c3ccc(F)cc3)n2)c1,-15,0,-3,-7,-5,-51
Cc1ccccc1NC(=O)CNc1nc(Nc2ccccc2)nc(Nc2ccccc2)n1,-3,34*,0,1,3,65*
Cc1nc(Nc2ccc(Cl)cn2)sc1C(=O)NC1CCCC1,7,31*,1,-1,4,8
Cc1cccc(Cn2c(=O)c3c(nc4[nH]c(C)c(C)n43)n(C)c2=O)c1,-10,-185,-5,-1,-2,-29
O=c1c2c(ccn1Cc1cc(F)ccc1F)ccn2Cc1cccnc1,8,6,3,0,-47,-7
Cc1cccc(OCCNC(=O)c2nc(-n3cnnc3)ccc2Br)c1,-47,-23,-5,-10,-14,-15
O=C(CNC(=O)c1ccc2nc(-n3cccc3)sc2c1)NCc1ccccc1,-265,39*,-3,5,.,18
CC(NC(=O)c1ccccc1)c1nc2ccccc2n1CC(=O)NC1CCCCC1 (centres undefined),39*,65*,4,2,3,39*
Cc1ccc(C(C)C)cc1OCCOCCN1CCNCC1,27,-77,-3,-1,1,-11
O=C(CCc1ccccc1)Nc1cc(F)c2nc(N3CCOCC3)ccc2c1,-2,46*,-2,-2,-5,16
COc1ccc(C(=O)N2CCC(Nc3cccnc3)C2)c(OC)n1 (centres undefined),-304,62*,-5,-4,-12,6
COC(=O)c1ccc(OCC2c3cc(OC)c(OC)cc3CCN2C(=O)Cc2ccc(F)cc2)cc1 (centres undefined),18,36*,7,9,14,15
c1ccc(-n2nnc(-c3noc(-c4ccco4)n3)c2-c2ccncc2)cc1,18,21,2,2,3,17
Cc1[nH]nc(NC(=O)C2COc3ccccc3O2)c1-c1ccccc1 (centres undefined),25,47*,26,32*,-141,39*
O=C(Nc1ccc(NC(=O)C(c2ccccc2)c2ccccc2)cc1)c1cccs1,-9,-16,7,-1,3,-4
CCOc1ccc([C@@H]2c3c(C)nn(-c4ccccc4)c3NC(=O)[C@H]2NC(=O)c2cccc(C)c2)cc1,3,-13,5,8,11,8

# Compound activity deposited in PubChem BioAssay by Buhrlage Lab, Dana-Farber Cancer Institute and Novartis Institutes for BioMedical Research (Cambridge, Mass).
